Experimental data reported in the supplement of paper PMC8975748.
Counter-ions that a name gives are not always drawn. ± gives the standard deviation of the averaged measurements.

Legend:
[1] = test system: Saccharomyces cerevisiae BY4741 SeMeCo community; experiment: mean cell size (pixel area) (pixels); higher = larger cells; settings: 10 µM; 24 h; SM minimal medium
In short: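 A four-plasmid fluorescent Saccharomyces cerevisiae BY4741 community was tested; each plasmid complements one auxotrophy and carries a fluorescent marker. An overnight preculture at OD600 = 1.0 was diluted to OD600 = 0.3, and 70 µl was added to 384-well plates acoustically predosed with drug (final 10 µM) in SM medium for 24 h. Cells were fixed with paraformaldehyde and imaged by automated confocal microscopy, with analysis in Harmony. Mean cell pixel area per well is averaged over 3 replicates. Same SeMeCo high-content imaging drug screen: Selleck FDA-approved drugs at 10 µM, 24 h in SM medium, 384-well plates, 3 replicates.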

[2] = test system: Saccharomyces cerevisiae BY4741 SeMeCo community; experiment: z-score of prototroph abundance vs DMSO median; higher = larger share of this subpopulation than in DMSO controls; settings: 10 µM; 24 h; SM minimal medium; subpopulation (auxotrophy): Prototroph
In short: (§1)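 Four plasmids, each restoring a single auxotrophy and encoding a distinct fluorescent protein, were carried by a Saccharomyces cerevisiae BY4741 community. After overnight growth to OD600 1.0 and dilution to 0.3, 70 µl per well was grown for 24 h in minimal SM medium on 384-well plates acoustically predosed with library drugs at 10 µM final. Following paraformaldehyde fixation, automated confocal microscopy was used, with single-auxotroph fluorescent strains defining thresholds and autofluorescence correction. Subpopulation abundance was then scored as a z-score against the vehicle-well median.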

[3] = test system: Saccharomyces cerevisiae BY4741 SeMeCo community; experiment: z-score of subpopulation abundance vs DMSO median, subpopulation auxotrophic for M; higher = larger share of this subpopulation than in DMSO controls; settings: 10 µM; 24 h; SM minimal medium; subpopulation (auxotrophy): M
In short: as §1

[4] = test system: Saccharomyces cerevisiae BY4741 SeMeCo community; experiment: z-score of subpopulation abundance vs DMSO median, subpopulation auxotrophic for L; higher = larger share of this subpopulation than in DMSO controls; settings: 10 µM; 24 h; SM minimal medium; subpopulation (auxotrophy): L
In short: as §1

[5] = test system: Saccharomyces cerevisiae BY4741 SeMeCo community; experiment: z-score of subpopulation abundance vs DMSO median, subpopulation auxotrophic for U; higher = larger share of this subpopulation than in DMSO controls; settings: 10 µM; 24 h; SM minimal medium; subpopulation (auxotrophy): U
In short: as §1

[6] = test system: Saccharomyces cerevisiae BY4741 SeMeCo community; experiment: z-score of subpopulation abundance vs DMSO median, subpopulation auxotrophic for H; higher = larger share of this subpopulation than in DMSO controls; settings: 10 µM; 24 h; SM minimal medium; subpopulation (auxotrophy): H
In short: as §1

[7] = test system: Saccharomyces cerevisiae BY4741 SeMeCo community; experiment: z-score of subpopulation abundance vs DMSO median, subpopulation auxotrophic for LU; higher = larger share of this subpopulation than in DMSO controls; settings: 10 µM; 24 h; SM minimal medium; subpopulation (auxotrophy): LU
In short: as §1

[8] = test system: Saccharomyces cerevisiae BY4741 SeMeCo community; experiment: z-score of subpopulation abundance vs DMSO median, subpopulation auxotrophic for HM; higher = larger share of this subpopulation than in DMSO controls; settings: 10 µM; 24 h; SM minimal medium; subpopulation (auxotrophy): HM
In short: as §1

[9] = test system: Saccharomyces cerevisiae BY4741 SeMeCo community; experiment: z-score of subpopulation abundance vs DMSO median, subpopulation auxotrophic for HU; higher = larger share of this subpopulation than in DMSO controls; settings: 10 µM; 24 h; SM minimal medium; subpopulation (auxotrophy): HU
In short: as §1

[10] = test system: Saccharomyces cerevisiae BY4741 SeMeCo community; experiment: z-score of subpopulation abundance vs DMSO median, subpopulation auxotrophic for UM; higher = larger share of this subpopulation than in DMSO controls; settings: 10 µM; 24 h; SM minimal medium; subpopulation (auxotrophy): UM
In short: as §1

[11] = test system: Saccharomyces cerevisiae BY4741 SeMeCo community; experiment: z-score of subpopulation abundance vs DMSO median, subpopulation auxotrophic for HL; higher = larger share of this subpopulation than in DMSO controls; settings: 10 µM; 24 h; SM minimal medium; subpopulation (auxotrophy): HL
In short: as §1

[12] = test system: Saccharomyces cerevisiae BY4741 SeMeCo community; experiment: z-score of subpopulation abundance vs DMSO median, subpopulation auxotrophic for HLU; higher = larger share of this subpopulation than in DMSO controls; settings: 10 µM; 24 h; SM minimal medium; subpopulation (auxotrophy): HLU
In short: as §1

[13] = test system: Saccharomyces cerevisiae BY4741 SeMeCo community; experiment: z-score of subpopulation abundance vs DMSO median, subpopulation auxotrophic for HLM; higher = larger share of this subpopulation than in DMSO controls; settings: 10 µM; 24 h; SM minimal medium; subpopulation (auxotrophy): HLM
In short: as §1

[14] = test system: Saccharomyces cerevisiae BY4741 SeMeCo community; experiment: z-score of subpopulation abundance vs DMSO median, subpopulation auxotrophic for HUM; higher = larger share of this subpopulation than in DMSO controls; settings: 10 µM; 24 h; SM minimal medium; subpopulation (auxotrophy): HUM
In short: as §1

[15] = test system: Saccharomyces cerevisiae BY4741 SeMeCo community; experiment: z-score of subpopulation abundance vs DMSO median, subpopulation auxotrophic for LUM; higher = larger share of this subpopulation than in DMSO controls; settings: 10 µM; 24 h; SM minimal medium; subpopulation (auxotrophy): LUM
In short: as §1

[16] = test system: Saccharomyces cerevisiae BY4741 SeMeCo community; experiment: z-score of subpopulation abundance vs DMSO median, subpopulation auxotrophic for HLUM; higher = larger share of this subpopulation than in DMSO controls; settings: 10 µM; 24 h; SM minimal medium; subpopulation (auxotrophy): HLUM
In short: as §1

[17] = test system: Saccharomyces cerevisiae BY4741 SeMeCo community; experiment: z-score of subpopulation abundance vs DMSO median, subpopulation auxotrophic for LM; higher = larger share of this subpopulation than in DMSO controls; settings: 10 µM; 24 h; SM minimal medium; subpopulation (auxotrophy): LM
In short: as §1

Row | Structure (SMILES) | mean cell size [1] | z-score of prototroph abundance [2] | z-score of subpopulation abundance [3] | z-score of subpopulation abundance [4] | z-score of subpopulation abundance [5] | z-score of subpopulation abundance [6] | z-score of subpopulation abundance [7] | z-score of subpopulation abundance [8] | z-score of subpopulation abundance [9] | z-score of subpopulation abundance [10] | z-score of subpopulation abundance [11] | z-score of subpopulation abundance [12] | z-score of subpopulation abundance [13] | z-score of subpopulation abundance [14] | z-score of subpopulation abundance [15] | z-score of subpopulation abundance [16] | z-score of subpopulation abundance [17]
1 | COc1ccc2[nH]c([S+]([O-])Cc3ncc(C)c(OC)c3C)nc2c1 (centres undefined) [Omeprazole Sodium] | 12.1 ± 0.19 | 0.8 | -0.71 | 0.3 | -1.22 | 1.92 | -0.12 | -0.21 | -0.78 | -1.63 | 0.77 | 0.43 | -0.14 | -0.81 | -0.98 | -0.1 | 
2 | C#C[C@]1(O)CC[C@H]2[C@@H]3CCC4=CC(=O)CC[C@@H]4[C@H]3CC[C@@]21CC [Levonorgestrel] | 12.4 ± 0.16 |  | -0.18 | -0.24 | 0.3 | -0.72 | -0.04 | -0.99 | -0.13 |  | -0.95 | 0.05 | -0.96 | -0.08 | -0.68 | -0.86 | 
3 | CN(CCN1CCC(OC(=O)Nc2ccccc2-c2ccccc2)CC1)C(=O)c1ccc(CN2CCC(C(N)=O)CC2)cc1 [Revefenacin] | 12.17 ± 0.043 | -0.26 | 1.54 | -0.42 |  | -0.6 | 0.12 | 0.49 | -0.27 | 0.92 | -0.32 | -0.13 | -0.49 | 0.24 | 0.17 | -0.7 | 
4 | NCCc1ccc(O)c(O)c1 [Dopamine HCl] |  | 1.09 | -0.7 | -1.11 | -0.48 | -0.34 | -0.45 | -0.38 | -0.79 | -0.71 | -1.06 | -0.89 | -0.89 | -0.77 | -0.34 | -0.04 | -0.73
5 | CC(=O)OCC1=C(C(=O)O)N2C(=O)[C@@H](NC(=O)Cc3cccs3)[C@H]2SC1 [Cephalothin] | 12.7 ± 0.19 | 0.3 | 1.49 | -0.16 | -1.22 | 0.18 | -0.87 | 1.49 | -0.81 | -0.2 |  | -0.21 | 0.05 | -0.69 | -0.19 | -0.41 | 
6 | Cc1cc(NS(=O)(=O)c2ccc(N)cc2)nc(C)n1 [sulfaisodimidine] | 12.1 ± 0.25 |  | 0.59 | 0.19 | 0.36 | -1.29 | 0.99 | 0.38 | 0.09 | 0.16 |  | 0.38 | -0.45 | -0.19 | 0.42 |  | 
7 | Cc1c(-c2ccccc2)oc2c(C(=O)OCCN3CCCCC3)cccc2c1=O [Flavoxate HCl] |  | -0.85 | 0.25 | 0.83 | 0.96 | -0.53 | 1.88 | 0.21 | 0.05 | 0.71 | -0.37 | 1.32 | 0.18 | -0.16 | 1.06 | 1.01 | 0.22
8 | CCN(CC)CC#CCOC(=O)C(O)(c1ccccc1)C1CCCCC1 (centres undefined) [Oxybutynin chloride] | 12.57 ± 0.03 | 1.15 | -0.21 | -0.83 | -0.51 | -0.41 | -1.2 | 0.06 |  | -1.11 | -0.93 | -0.57 | -0.24 | -0.97 | -0.46 | -0.26 | 
9 | Cc1nc2n(c(=O)c1CCN1CCC(c3noc4cc(F)ccc34)CC1)CCCC2O (centres undefined) [Paliperidone] | 12 ± 0.24 | 0.1 | 0.41 | -0.99 | 0.75 |  | -0.02 | 0.04 | 0.19 |  | -1.06 | -0.96 | -1.03 | 0.09 | -1.04 | -0.53 | 
10 | CCCCN1CCCC[C@H]1C(=O)Nc1c(C)cccc1C [Levobupivacaine HCl] |  | 0.73 | -1.02 | 0.42 | -0.04 |  | -0.09 | -1.34 | 0.14 | -0.49 | -0.46 | -0.48 | -0.93 | -0.73 | -0.33 | -0.43 | -0.55
11 | COc1cc(N)c(Cl)cc1C(=O)NC1CCN(CCCOc2ccc(F)cc2)CC1OC (centres undefined) [Cisapride hydrate] | 12.52 ± 0.044 | -0.46 | 0.32 | -0.75 |  | 0.05 | 0.83 |  | 1.34 | 0.98 | -0.17 | 0.05 | 0.12 | 0.84 | -0.28 | -0.3 | 
12 | CO/N=C(\C(=O)N[C@@H]1C(=O)N2C(C(=O)O)=C(Cn3ccc(=N)n3CCO)CS[C@H]12)c1csc(N)n1 [Cefoselis Sulfate] | 12.3 ± 0.24 | 0.34 | 1.45 | -1.67 |  |  | -0.98 | -0.32 | -0.72 | 0.03 | -1.68 | -0.33 | -1.24 | 0.02 | -0.44 | -0.64 | 
13 | CC1(C)[C@H](C(=O)O)N2C(=O)C[C@H]2S1(=O)=O [Sulbactam sodium] | 12.54 ± 0.013 | -0.92 | 0.51 | -0.23 |  | -0.33 | 0.63 |  | 1.1 | 1.22 | 0.14 | 0.64 | -0.2 | 1.25 | 0.21 | 0.51 | 
14 | Cc1ccc(O)c([C@H](CCN(C(C)C)C(C)C)c2ccccc2)c1 [Tolterodine tartrate] |  | -0.65 | 0.22 | 0.31 | -0.01 |  | -0.23 | 0.62 | 0.88 | 1.04 | -0.22 | 0.29 | -0.01 | 1.13 | 1.3 | -0.2 | 1.32
15 | O=C(c1ccccc1)c1ccc2n1CCC2C(=O)O (centres undefined) [Ketorolac] | 12.6 ± 0.32 | 0.73 | 0 | -0.04 |  | -0.3 | -0.64 | -0.76 | -1.29 |  |  | -0.97 | -0.11 | -0.93 | -0.52 | -0.11 | 
